The values that follow come from PubChem BioAssay (NCATS).

Inconclusive results are not listed. Values without a mark were called inactive. Calls of active or inactive are those of the source. Unless noted, the call rests on the fitted dose curve; in most records, active means well fitted curve in the direction sought with a large enough effect; inconclusive means small, poorly fitted or top-dose-only effect, or another doubt; inactive means no such curve, though single readings can be large; an effect the other way counts as inactive or inconclusive.

Experiment [1] is described as follows: qHTS for Inhibitors of Plasmodium falciparum (DD2) proliferation (AID 504314).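 Further: parasite DNA measured by SYBR Green fluorescence after red cell lysis; plate controls were DMSO vehicle for no effect and artemisinin wells for full effect.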 The gist of the method: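 SYBR Green DNA-fluorescence growth assay: infected RBCs at 0.3% parasitemia, 2.5% hematocrit, 72 h compound exposure, 37C, 5% CO2; overnight lysis with dye at RT; normalized to 0.29 uM artemisinin and vehicle.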
Background: In qHTS, concentration-response curves come from the screen itself.

Experiment [2] can be described thus: qHTS for Inhibitors of Plasmodium falciparum (GB4) proliferation (AID 504315).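 Further: 0% = DMSO vehicle and -100% = 0.29 µM artemisinin control; nearly all actives have a fitted effect of over 50% in size.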 The gist of the method: (§1)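 Parasite growth measured as SYBR Green DNA fluorescence (ex 485, em 535 nm) after overnight lysis following 72 h culture at 37 °C, 0.3% parasitemia, 2.5% hematocrit. Values normalized against DMSO and 0.29 uM artemisinin controls, with plate-stack correction.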

Experiment [3] can be described thus: qHTS for Inhibitors of Plasmodium falciparum (7G8) proliferation (AID 504316). Further: nearly all actives have a fitted effect of over 65% in size. Further: potency means the concentration at half of the fitted maximal effect. The gist of the method: as §1
Experiment [4] can be described thus: qHTS for Inhibitors of Plasmodium falciparum (CP250) proliferation (AID 504320).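 Further: plate controls were DMSO vehicle for no effect and 0.29 µM artemisinin control for full effect.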 The method, boiled down:
as §1

For experiment [5], the target named is Atrial natriuretic peptide receptor 1 (Homo sapiens) (UniProt P16066). As to the kind of experiment: Natriuretic polypeptide receptor (hNpr1) antagonism - Pilot CMLD screen (AID 1347052; calls by dose curve;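 further: HEK293 cells with hNpr1 stimulated by hNppA peptide at 0.1 nM; cGMP level read as GloSensor luciferase luminescence after agonist stimulation; series mostly up to about 9.2 µM; on the % scale 0 is the no-effect control and ±100 the full control effect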).
Sequence of Atrial natriuretic peptide receptor 1 (Homo sapiens) (P16066 whole entry, looked up): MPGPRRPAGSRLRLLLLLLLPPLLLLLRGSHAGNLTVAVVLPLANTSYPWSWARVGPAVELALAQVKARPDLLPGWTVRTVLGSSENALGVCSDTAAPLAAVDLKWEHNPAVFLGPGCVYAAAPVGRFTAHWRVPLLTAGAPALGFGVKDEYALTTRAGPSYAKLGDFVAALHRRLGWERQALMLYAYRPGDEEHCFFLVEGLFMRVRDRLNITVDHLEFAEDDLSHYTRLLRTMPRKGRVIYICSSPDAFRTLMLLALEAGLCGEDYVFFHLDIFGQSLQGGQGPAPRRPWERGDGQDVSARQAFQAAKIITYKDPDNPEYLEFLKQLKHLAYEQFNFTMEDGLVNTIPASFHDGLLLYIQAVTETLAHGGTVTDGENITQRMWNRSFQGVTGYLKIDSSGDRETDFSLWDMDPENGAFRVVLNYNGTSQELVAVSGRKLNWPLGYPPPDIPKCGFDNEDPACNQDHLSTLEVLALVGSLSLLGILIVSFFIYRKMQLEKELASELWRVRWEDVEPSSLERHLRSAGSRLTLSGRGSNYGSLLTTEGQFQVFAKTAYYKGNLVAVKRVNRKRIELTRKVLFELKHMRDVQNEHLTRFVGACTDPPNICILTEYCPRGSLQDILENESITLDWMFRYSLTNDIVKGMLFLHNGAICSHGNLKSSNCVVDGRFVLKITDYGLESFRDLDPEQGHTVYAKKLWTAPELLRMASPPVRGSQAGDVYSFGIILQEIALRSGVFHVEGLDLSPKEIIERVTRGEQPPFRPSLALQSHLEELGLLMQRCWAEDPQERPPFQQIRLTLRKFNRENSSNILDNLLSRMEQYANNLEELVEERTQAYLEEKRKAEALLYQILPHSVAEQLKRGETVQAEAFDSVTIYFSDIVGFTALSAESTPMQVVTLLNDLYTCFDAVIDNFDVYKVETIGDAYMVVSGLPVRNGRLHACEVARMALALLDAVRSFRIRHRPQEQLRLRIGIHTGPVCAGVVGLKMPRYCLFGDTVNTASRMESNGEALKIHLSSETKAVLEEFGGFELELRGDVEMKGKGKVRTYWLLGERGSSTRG
Experiment [6] can be described thus: qHTS for Inhibitors of Plasmodium falciparum (HB3) proliferation (AID 504318).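 Further: 0% = DMSO vehicle and -100% = artemisinin control; nearly all actives have a fitted effect of over 60% in size.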 The method, boiled down:
as §1

In the case of `COC(=O)C1=C(C(=O)OC)[C@@H]2N(C)c3ccccc3[C@@]23CCC(=O)N(CC(C)C)C3=N1`, the Potency entry in experiment [1], in experiment [2], in experiment [3], in experiment [4] and in experiment [5] was “inactive” in each case.

For `COC(=O)CC=C[C@H](C)[C@@H](OCc1ccccc1Br)C(C)C`, the Potency result in experiment [1], in experiment [2], in experiment [3], in experiment [4] and in experiment [5] was “inactive” each time.

Consider `CCN1C(=NCCc2cccnc2)NC(CCc2ccccc2)C(C(=O)OC)=C1C` (stereo unspecified), for which the Potency result in experiment [1], in experiment [2], in experiment [3], in experiment [4] and in experiment [5] was “inactive” each time.

`COC(=O)C1=C(C(=O)OC)[C@@H]2N(Cc3ccccc3)c3ccccc3[C@@]23C[C@@H](C(=O)OC)N(C(=O)Nc2ccc(C(F)(F)F)cc2)C3=N1`: the Potency result in experiment [1], in experiment [2], in experiment [3], in experiment [4] and in experiment [5] was “inactive” each time.

`COC(=O)CCCC1=CC2=CC(=O)C(C)(OC(=O)c3cccs3)C(=O)C2=CN1CCc1c[nH]c2ccccc12` (stereo unspecified): the Potency entry in experiment [1], in experiment [2], in experiment [3], in experiment [4] and in experiment [5] was “inactive” in each case.

For `C=CCOC(=O)N[C@H](c1ccco1)C(C(C)=O)C(C)=O`, the Potency entry in experiment [1], in experiment [2], in experiment [3], in experiment [4] and in experiment [5] was “inactive” each time.

With `O=c1oc2ccccc2c2c1[C@H]1O[C@](c3ccsc3)(Cc3c1ccc1ccccc31)O2`, the Potency result in experiment [1], in experiment [2], in experiment [3], in experiment [4] and in experiment [5] was “inactive” each time.

As for `CC1(OC(=O)C2CCCC2)C(=O)C=C2C=C(c3ccc(C#N)cc3)OC=C2C1=O` (stereo unspecified), the Potency entry in experiment [1], in experiment [2], in experiment [3], in experiment [4] and in experiment [5] was “inactive” throughout.

As for `C=CCN1C=C2C(=O)C(C)(OC(=O)c3ccco3)C(=O)C(C=C)=C2C=C1C1CC1` (stereo unspecified), the activity, negative = inhibition in experiment [1] was 2.08% [at 1.12 µM]. Further, the Potency entry in experiment [2], in experiment [3], in experiment [4] and in experiment [5] was “inactive” throughout.

Regarding `CC(C)CON=C1C[C@@H](O)[C@@H](O)[C@@H]2[C@H]3C(=O)N([C@@H](C)c4ccccc4)C(=O)[C@@H]3CC[C@H]12`, the Potency entry in experiment [1], in experiment [2], in experiment [3], in experiment [4] and in experiment [5] was “inactive” in each case.

For `CCOC(=O)CCN1C(=O)[C@@H]2[C@H]3[C@H](O)[C@H](O)CC(=NNC(=O)OCc4ccc(OC)cc4)[C@H]3CC[C@H]2C1=O`, the Potency entry in experiment [1], in experiment [2], in experiment [3], in experiment [4] and in experiment [5] was “inactive” throughout.

For the compound `C[C@@H]1C[C@](C)(C(=O)c2ccc3c(c2)OCO3)C=C1c1ccc2c(c1)OCO2`, the Potency entry in experiment [1], in experiment [2], in experiment [3], in experiment [4] and in experiment [5] was “inactive” each time.

`C[C@@H](ON=C1[C@H]2CCn3c(=O)n(-c4ccccc4)c(=O)n3[C@@H]2[C@H](O)[C@@H]2O[C@H]12)c1cn([C@H](CO)Cc2ccccc2)nn1`: the Potency entry in experiment [1], in experiment [2], in experiment [3], in experiment [4] and in experiment [5] was “inactive” in each case.

Take `COc1ccc(-c2nc3c(c4c2C[C@H](c2ccccc2)OC4)CN(C(=O)NCc2ccco2)CC3)c(C)c1`: in experiment [1], the activity, negative = inhibition is -0.324% [at 1.12 µM]. For the same compound, the Potency entry in experiment [2], in experiment [6] and in experiment [5] was “inactive” each time.

`COc1ccc(-c2nc3c(c4c2C[C@H](c2ccccc2)OC4)CN(C(=O)N[C@@H](C)c2ccccc2)CC3)c(C)c1`: the activity, negative = inhibition in experiment [1] is 3.19% [at 1.12 µM]. Besides, the Potency result in experiment [2], in experiment [4] and in experiment [5] was “inactive” each time. Moreover, the Potency in experiment [3] is 1.69 µM (active).

Consider `CCN1C(=NCc2ccc(OC)cc2)NC(c2cccc(C(F)(F)F)c2)C(C(=O)OC)=C1C` (stereo unspecified), for which the Potency result in experiment [1], in experiment [2], in experiment [3], in experiment [4] and in experiment [5] was “inactive” in each case.

`COC[C@@H](O)[C@H]1OCc2cc(OC)ccc2[C@H]1C=Cc1ccccc1`: the Potency entry in experiment [1], in experiment [2], in experiment [6] and in experiment [5] was “inactive” throughout.

For `COc1ccc(-c2nc3c(c4c2C[C@H](c2ccccc2)OC4)CN(C(=O)c2ccco2)CC3)c(C)c1`, the activity, negative = inhibition in experiment [1] is -2.96% [at 1.12 µM]. The Potency entry in experiment [2], in experiment [4] and in experiment [5] was “inactive” each time. Also, the Potency in experiment [3] was 1.69 µM (active).

For the compound `CCCNC(=O)CC1OC(C2CCCCC2)Cc2ccccc21` (stereo unspecified), the Potency entry in experiment [1], in experiment [2], in experiment [3], in experiment [4] and in experiment [5] was “inactive” in each case.

Consider `CCOC(=O)OC[C@H]1O[C@H](C#Cc2ccc(C)cc2C)C=C[C@H]1OC(=O)OCC`, for which the Potency result in experiment [1], in experiment [2], in experiment [3], in experiment [4] and in experiment [5] was “inactive” throughout.

For the compound `COC(=O)c1ccccc1C[C@]1(C(=O)OC)C=C[C@H](C)[C@@H](c2ccccc2)N1C(=O)C(F)(F)F`, the Potency entry in experiment [1], in experiment [2], in experiment [6] and in experiment [5] was “inactive” in each case.

On to `COC(=O)C1=C(C)N(Cc2ccccc2)C(=S)NC1c1ccccc1` (stereo unspecified), for which the Potency entry in experiment [1], in experiment [2], in experiment [3], in experiment [4] and in experiment [5] was “inactive” throughout.

With `COC(=O)CCC(=O)OC1(C)C(=O)C=C2C=C(C3CC3)N(Cc3ccc(OC)cc3)C=C2C1=O` (stereo unspecified), the Potency entry in experiment [1], in experiment [2], in experiment [6] and in experiment [5] was “inactive” in each case.
